An excerpt weighted towards active compounds, which were near 10% of everything screened.
bCat KO growth: primary screen for growth suppressors in beta-catenin knockout HCT116 cells (colon tumor, human). HCT116 beta-catenin knockout viability, CellTiter-Glo, 60 h; stronger effect = lower value. viability, % at 10 µM. hit rate 1.5% among 140,000;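 active = viability at or under a set limit, the compound median less 4 SD, cut at about 6% in these data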;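 note: 0% = Hyamine 1622 control at 20 µM and 100% = untreated cell control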
p97 inhibitor: inhibitors of human p97 ATPase, primary screen, biochemical; recombinant p97 ATPase, Kinase-Glo ATP luminescence, 3 h; inhibition, % at 8 µM; hit rate 0.42% among 220,000; in the data active = inhibition above about 15%;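 note: 0% = DMSO vehicle and 100% = wells lacking enzyme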
PTEN del growth: growth suppression of PTEN-null HCT116, primary screen, cell-based, CellTiter-Glo | hit rate 1.2% among 140,000 | viability, % at 10 µM | HCT116 PTEN-null viability, 60 h; stronger effect = lower value;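 active = viability at or below a set limit, 4 SD under the median of all tested compounds, cut at about 3.7% in these data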;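 note: PTEN knockout HCT116 line with beta catenin targeted HCT116 as companion control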
ROMK mod: ROMK potassium channel modulators, primary screen, cell-based, thallium flux, MLSMR library | Tet-inducible ROMK, thallium flux fluorescence; actives lie on both sides | hit rate 2% among 130,000 | B-score at 10 µM;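 active = signal ratio slope over the read window, or its plate-corrected B-score, at least 3 SD from the plate mean, either direction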;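 note: B-score of the F/F0 ratio slope over 7 to 12 s after thallium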
Target sequence (P48048 whole entry, looked up): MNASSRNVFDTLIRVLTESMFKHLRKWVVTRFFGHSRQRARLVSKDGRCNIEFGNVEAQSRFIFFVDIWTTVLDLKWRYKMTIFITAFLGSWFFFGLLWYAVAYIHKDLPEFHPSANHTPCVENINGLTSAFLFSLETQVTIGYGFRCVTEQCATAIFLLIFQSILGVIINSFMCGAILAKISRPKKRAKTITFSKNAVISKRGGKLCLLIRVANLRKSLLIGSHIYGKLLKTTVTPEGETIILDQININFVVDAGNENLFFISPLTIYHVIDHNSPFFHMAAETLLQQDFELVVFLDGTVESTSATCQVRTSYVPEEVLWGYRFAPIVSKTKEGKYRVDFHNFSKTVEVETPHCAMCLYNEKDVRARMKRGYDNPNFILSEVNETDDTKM
Lmaj promast: Leishmania major promastigote growth inhibition, primary screen | AID 1063, 2008 | hit rate 9% among 200,000 | inhibition, % at 10 µM | Leishmania major promastigotes, resazurin fluorescence viability; in the data active = inhibition above about 50%;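 note: promastigotes grown with compound for 44 hours at 28 °C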
INS promoter inh: inhibitors of insulin promoter-driven GFP, primary screen, imaging, TRM-6 cells (human fetal islet line), eGFP reporter, cell count. reporter expression induced with tamoxifen. inhibition, % at 2 µM. hit rate 0.9% among 130,000. AID 1273, 2008;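 active = inhibition above the mean plus 3 SD, with well images judged a real hit on visual review, cut at about 60% in these data, passing the limit was not always enough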
* = called active by the depositor; nt = not tested or not shown.

SMILES | bCat KO growth | p97 inhibitor | PTEN del growth | ROMK mod | Lmaj promast | INS promoter inh
Cc1ccc(C(C(=O)NC2CCCCC2)N(C(=O)CCCC(=O)Nc2ccccn2)c2ccc3c(c2)OCCO3)cc1 (centres undefined) | 92 | 1 | 84 | nt | 68* | -10
O=S(=O)(c1ccc(F)cc1)n1ccc(-c2cccc(OCc3ccc(Cl)cc3Cl)c2)n1 | 86 | 0 | 84 | nt | -5 | -38
CNC(=O)C(=O)N/N=C/c1ccc(Br)cc1 | nt | 0 | nt | -0.33 | -2 | 71*
COc1ccc(CN(C(=O)/C=C/C(=O)c2ccc(OC)cc2O)C(C(=O)NC2CCCCC2)c2ccncc2)cc1 (centres undefined) | 70 | -5 | 76 | -0.64 | 78* | -52
CC(C)c1ccc(-c2c(C#N)c(N)nc(SCC(=O)N3CCCCCC3)c2C#N)cc1 | 82 | -1 | 99 | 0.31 | 51* | 7
COc1cccc(C(=O)NCC2CCN(c3ccc(S(=O)(=O)N4CCOCC4)cc3)CC2)c1 | 81 | 2 | 78 | -0.28 | 64* | nt
Nc1nnc(CSCc2cccc(Br)c2)s1 | nt | -1 | nt | nt | 4 | nt
Cc1cccc(NC(=O)c2cnc3scc(C)n3c2=O)c1 | 82 | 1 | 78 | nt | 0 | nt
O=C(CCc1nc2ccccc2[nH]1)NCc1ccc2c(c1)OCO2 | 90 | 6 | 89 | -0.2 | 7 | -40
O=C(CSc1cccc[n+]1[O-])Nc1ccc(N2CCOCC2)cc1 | nt | -1 | nt | 0.19 | -4 | nt
O=C(O)c1cc(S(=O)(=O)Nc2ccc(N3CCCCC3)cc2)ccc1Cl | nt | -2 | nt | 0.75 | -9 | -43
O=C(Nc1ccc2nc(-c3ccccn3)[nH]c2c1)C1CCCCC1 | 95 | 1 | 89 | nt | 100* | 47
CCCCOC(=O)C1=C(C)Nc2nnnn2C1c1ccc(OC)c(OC)c1OC (centres undefined) | 101 | 3 | 83 | -0.71 | 94* | -25
COC(=O)C1=C(N)OC2=C(C(=O)CC(C)(C)C2)C1c1ccccc1OCC#N (centres undefined) | nt | 5 | nt | -0.081 | 3 | 20
CC1CCN(Cc2ccc(-c3nnn(CC(=O)NC4CCCCC4)n3)cc2)CC1 | nt | 5 | nt | -0.32 | 15 | nt
Cc1onc(-c2ccccc2Cl)c1C(=O)N(C)C1CCCCC1 | 64 | 1 | 71 | nt | 78* | nt
C=CCc1ccccc1OCC(O)CN1CCN(c2ccccc2OC)CC1 (centres undefined) | 54 | -1 | 60 | nt | 27 | -45
c1ccc(-c2csc(Nc3ncccn3)n2)cc1 | 66 | 13 | 69 | 0.62 | -3 | 6
CCN(CC)S(=O)(=O)c1ccc(-c2nnc(SCc3nnc(-c4ccccc4)o3)o2)cc1 | 22 | -1 | 8 | nt | 6 | nt
Clc1ccc(Cn2nnc(-c3ccc(CN4CCOCC4)cc3)n2)cc1 | 91 | -5 | 88 | -0.0033 | 96* | nt
Cc1cccc(NC(=O)CNC(=O)COc2ccc(-c3ccc(C#N)cc3)cc2)c1C | 69 | -4 | 58 | -0.039 | -2 | 15
COc1ccc(N2CCCCn3c2nc2c3c(=O)n(C)c(=O)n2C)cc1 | 102 | -3 | 97 | nt | 2 | nt
O=C1C=C(Nc2ccc(Cl)cc2)CC(c2ccc(Cl)cc2)C1 (centres undefined) | 60 | -5 | 44 | nt | 56* | nt
CCOc1cc(NC(=O)C2CC2)c(OCC)cc1NC(=O)CCn1nnc2ccccc21 | 89 | 1 | 87 | 0.46 | 0 | -40
Cc1cc(NC(=O)c2c(C)noc2C)no1 | nt | 7 | nt | nt | nt | nt
SMILES | bCat KO growth | p97 inhibitor | PTEN del growth | ROMK mod | Lmaj promast | INS promoter inh
O=C(NCc1ccccn1)c1ccc(COc2ccc(Cl)cc2)o1 | 4.3* | 2 | 6 | -1.7 | -4 | -9
CCCC[n+]1ccn(-c2nc3ccccc3nc2[N-]S(=O)(=O)c2cccs2)c1 | nt | 3 | nt | nt | nt | nt
COc1ccc(/C=C/c2c([N+](=O)[O-])c(=O)n(C)c(=O)n2C)cc1O | 58 | 1 | 56 | 1.7 | 90* | 35
CCN(CC)C(=O)Cn1nnc(-c2ccc(C)o2)n1 | 95 | -3 | 96 | nt | -4 | nt
Cc1ccc(C(=O)C[n+]2cc(-c3ccc(C)cc3)n3c2CCCCC3)cc1 | 3.5* | 4 | 5 | nt | 100* | nt
O=C(COc1ccccc1)NC1CCCc2ccccc21 (centres undefined) | 96 | 2 | 87 | 0.01 | 51* | 14
CNCCCOc1ccc(C(C)(C)c2ccccc2)cc1 | 37 | -3 | 54 | -0.48 | 100* | nt
Cc1ccccc1C(=O)Oc1cccc(Nc2ncnc3ccccc23)c1 | nt | -4 | nt | nt | 57* | 20
CCCCN(CC)S(=O)(=O)c1ccc(C(=O)Nc2nnc(-c3cccs3)o2)cc1 | 16 | 3 | 17 | 0.55 | 99* | nt
O=C1CC(=O)N2N=C(c3ccc([N+](=O)[O-])cc3)SC2=N1 | 91 | 6 | 103 | 0.21 | -4 | -46
Cc1ccccc1Nc1c(-c2cccnc2)nc2ccc(Br)cn12 | nt | 0 | nt | 0.88 | 29 | nt
CCOC(=O)c1c(NC(=O)CCl)sc(CN(C)C)c1-c1ccccc1 | nt | 4 | nt | -1.6 | 91* | nt
c1ccc(CN2CCN(c3nc(NCc4ccco4)c4ccccc4n3)CC2)cc1 | 8 | -1 | 6 | -1.4 | 100* | -27
COC(=O)[C@H](CC(C)C)NC(=O)NCCC1=CCCCC1 | nt | -2 | nt | -0.2 | nt | nt
c1ccc(-c2nnc(OCCN3CCOCC3)c3ccccc23)cc1 | 98 | 5 | 92 | -0.18 | 83* | -3
CCN(C(=O)COC(=O)c1cc(-c2ccccc2)nc2c1c(C)nn2-c1ccccc1)C1CCS(=O)(=O)C1 (centres undefined) | 86 | -3 | 72 | 0.075 | 16 | 56
O=C(CSc1nc2ccccc2[nH]1)Nc1ccc2c(c1)OCCO2 | 70 | -1 | 76 | -1.6 | 11 | -21
COc1ccc(NC(=S)NC(=O)c2ccccc2Cl)cc1 | nt | 1 | nt | 5.4* | 5 | 29
COc1ccc(-c2c(C#N)c(SCC(=O)Nc3ccccc3)nc3c2CCCC3)cc1 | nt | -6 | nt | 1.7 | 92* | -270
CC1=C(C(=O)OCCOC(C)C)C(c2cccnc2)C2=C(CCCC2=O)N1 (centres undefined) | 98 | 5 | 110 | nt | 23 | -50
CCCc1cc(-c2nc(-c3ccc(Br)cc3)cs2)ccn1 | 69 | -4 | 77 | 0.32 | 60* | -26
Cc1ccc(C(=O)OCC(=O)Nc2nc(-c3ccccc3)cs2)cc1NC(=O)c1ccco1 | nt | 8 | nt | -0.63 | 21 | nt
CCn1c(CCC(=O)O)nc2cc(S(=O)(=O)N(C)C)ccc21 | nt | 1 | nt | 0.45 | -4 | -20
O=C(Cn1cnc([N+](=O)[O-])n1)NCc1ccccc1 | 89 | 2 | 83 | -0.28 | 26 | nt
CC(C)C[C@H](NC(=O)c1[nH]cnc1C(=O)N[C@H](C)c1ccccc1)C(=O)OCc1ccccc1 | nt | -10 | nt | nt | 18 | nt
SMILES | bCat KO growth | p97 inhibitor | PTEN del growth | ROMK mod | Lmaj promast | INS promoter inh
CC(C1CCN(Cc2cn(C)nc2-c2cccc(Cl)c2)CC1)N1CCOCC1 (centres undefined) | nt | 1 | nt | 0.0073 | 69* | nt
COc1cc(C(=S)N2CCCCC2)ccc1OCC(=O)Nc1ccccc1Cl | nt | 3 | nt | -0.22 | 66* | -47
C=CCN1C(=O)C(CC(=O)Nc2ccc(OCCC)cc2)N(CCCN2CCN(Cc3ccccc3)CC2)C1=S (centres undefined) | nt | -3 | nt | -0.79 | 100* | -20
O=C(O)c1ccccc1-c1ccccc1C(=O)NCc1ccco1 | 104 | 9 | 96 | nt | 4 | 1
COc1cc2[nH]c3c(=O)n4c(nc3c2cc1OC)SCCC4 | nt | -1 | nt | -0.15 | 9 | nt
Cc1ccc(Nc2nc(-c3c(C)nc4ccccn34)cs2)cc1 | 15 | 3 | 13 | 2.2 | 93* | nt

Screening results (PubChem BioAssay)
